The results in this text go back to PubChem BioAssay (NCATS).

Results filed as inconclusive are left out. Calls of active or inactive are those of the source. Unless noted, calls come from the whole dose curve; as a rule, active = well fitted inhibition curve with a large enough effect; inconclusive = small, poorly fitted or top-dose-only effect; inactive = flat fitted curve, though single readings scatter.

Experiment [1] in a line: qHTS drug screen for cell cycle checkpoint inhibitors in PARPi-resistant BRCA-mutant ovarian cancer cell lines. (AID 1963452; calls by dose curve). The settings on record: PEO1/OlaR viability, CellTiter-Glo luminescence, 96 h, stronger effect = lower value. The method, boiled down: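 PEO1, PEO4 and PEO1/OlaR ovarian cancer cells, 600 per well, exposed 96 h at 37C to a dilution series. Viability read by CellTiter-Glo luminescence, normalized to DMSO and empty wells; activity summarized as Z-AUC.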
(In general: qHTS replaces the single test concentration by a dilution series.)

Experiment [2] is described as follows: qHTS profiling for inhibitors of Plasmodium falciparum proliferation (AID 504749).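 For activity, negative = inhibition: 0% = DMSO vehicle and full inhibition = artemisinin control.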 Note: nearly all actives have a fitted effect of over 60% in size. Note: potency is the fitted concentration of half-maximal effect. To be noted: P. falciparum in erythrocytes, SYBR Green DNA, 72 h. Summed up:
(§1)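 Infected RBCs, 0.3% parasitemia/2.5% Hct final; cpd 72 h, 37 C, 5% CO2; lysis buffer with saponin/triton/SYBR Green I, o/n RT dark; FI 485/535; norm. to artemisinin (0.29 uM) and DMSO.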

In the next experiment the test system is 7G8. The experiment is described as above. The settings on record: P. falciparum in erythrocytes, SYBR Green DNA, 72 h; series mostly up to 28.7 µM. The method, boiled down: as §1
The next experiment concerns AA1029. Described as above. To be noted: P. falciparum in erythrocytes, SYBR Green DNA, 72 h; series mostly up to 28.7 µM. Summed up:
as §1

Another experiment has as its system AS120. The description is as above. To be noted: P. falciparum in erythrocytes, SYBR Green DNA, 72 h; series mostly up to 28.7 µM. Summed up: as §1
In another experiment the test system is ATS189. Described as above. To be noted: P. falciparum in erythrocytes, SYBR Green DNA, 72 h; series mostly up to 28.7 µM. The method, boiled down:
as §1

For the next experiment, the system named is ATS95. The description is as above. The settings on record: P. falciparum in erythrocytes, SYBR Green DNA, 72 h; series mostly up to 28.7 µM. Summed up: as §1
The next experiment relates to C2A. The experiment is described as above. To be noted: P. falciparum in erythrocytes, SYBR Green DNA, 72 h; series mostly up to 28.7 µM. The method, boiled down: as §1
The test system of the next experiment is CP191. The description is as above. The settings on record: P. falciparum in erythrocytes, SYBR Green DNA, 72 h; series mostly up to 28.7 µM. Summed up: as §1
Experiment [3] in a line: qHTS for identification of novel therapeutic agents for treatment of microphthalmiaassociated transcription factor (MiT) renal cell carcinoma (RCC) (AID 1963991). The settings on record: CellTiter-Glo, 48 h, stronger effect = lower value. Summed up:
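Three TFE3-fusion RCC cell lines (UOK109, UOK124, UOK145), 500 cells/well, were exposed to the 1912-compound MIPE 4.0 library for 48 hours at 37 C. Viability was read by CellTiter-Glo luminescence, normalised to DMSO (100%) and empty wells (0%), with 11-concentration curve fits.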

Another experiment deals with 3D7. The experiment in a line: qHTS profiling for inhibitors of Plasmodium falciparum proliferation (AID 504749).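 For activity, negative = inhibition: 0% = DMSO vehicle and full inhibition = artemisinin control.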 Note: nearly all actives have a fitted effect of over 60% in size. Note: potency is the fitted concentration of half-maximal effect. The settings on record: P. falciparum in erythrocytes, SYBR Green DNA, 72 h; series mostly up to 28.7 µM. Summed up: as §1
Another experiment relates to CP185. The description is as above. The settings on record: P. falciparum in erythrocytes, SYBR Green DNA, 72 h; series mostly up to 28.7 µM. The method, boiled down: as §1
A further experiment deals with CP192. The experiment is described as above. To be noted: P. falciparum in erythrocytes, SYBR Green DNA, 72 h; series mostly up to 28.7 µM. Summed up:
as §1

[4] abbreviates: measured here: PEO1 parental Z-AUC.
[5] abbreviates: TFE3-RCC UOK109 viability, measured here: UOK109 Z-AUC.
Where [6] appears, read: TFE3-RCC viability, measured here: UOK124 Z-AUC.
The mark [7] stands for this setting: TFE3-RCC viability, measured here: UOK145 Z-AUC.
The mark [8] stands for this setting: at 12.8 µM (top of the series), parasite line A.
The mark [9] stands for this setting: at 12.8 µM (top of the series), parasite line B.
Setting [10] is: at 28.7 µM (top of the series), parasite line A.
Setting [11] is: at 28.7 µM (top of the series), parasite line B.

For the compound `CN1CCN(CCCN2c3ccccc3Sc3ccc(C(F)(F)F)cc32)CC1`, the Z-AUC in experiment [1] is 0.668 (inactive); in experiment [1] (setting [4]), 0.224; in [1] (measured here: PEO4 Z-AUC), 0.215. In addition, the Potency is 2.24 µM (active) in [2] (parasite line A); 2 µM (active) in [2] (parasite line B); 7.94 µM (active) in the experiment on 7G8; 3.16 µM (active) with AA1029; 3.16 µM (active) with AS120; 3.98 µM (active) in the experiment with ATS189. Besides, the Potency with ATS95 is 12.6 µM (active); in the experiment on C2A it was 7.94 µM (active); in the experiment on CP191, 10 µM (active).

Regarding `O=c1n(CCCN2CCN(c3cccc(Cl)c3)CC2)nc2ccccn12`, the z-score in [3] (setting [5]) was -0.148; in experiment [3] (setting [6]), 0.322; in experiment [3] (setting [7]), 1.01. Also, the activity, negative = inhibition in experiment [2] (setting [8]) is -5.98% (inactive). In addition, the Potency entry in the experiment with 3D7, in the experiment with 7G8, in the experiment on AA1029, in the experiment with AS120, in the experiment with ATS189 and with C2A was “inactive” in each case. The Potency entry in the experiment with CP185, in the experiment with CP191 and with CP192 was “inactive” in each case.

Take `NNCCc1ccccc1`: the Z-AUC is 0.52 (inactive) in experiment [1], 0.364 in experiment [1] (setting [4]) and 0.249 in experiment [1] (measured here: PEO4 Z-AUC). Besides, in [2] (setting [9]), the activity, negative = inhibition was -6.84% (inactive). The Potency result in the experiment with AA1029, in the experiment on ATS189, with ATS95, in the experiment on C2A, in the experiment on CP185 and in the experiment with CP191 was “inactive” each time. Further, the Potency result in the experiment on CP192 was “inactive”.

For `N=c1nc(N2CCCCC2)cc(N)n1O`, the activity, negative = inhibition in [2] (setting [10]) is 6.18% (inactive); in experiment [2] (setting [11]), 18.3% (inactive). The Potency entry with 3D7, with 7G8, in the experiment with AA1029, with AS120, in the experiment on ATS189 and in the experiment with ATS95 was “inactive” each time. The Potency result in the experiment with C2A, in the experiment with CP185, in the experiment with CP191 and in the experiment on CP192 was “inactive” each time.

As for `N#Cc1ccc(C(c2ccc(C#N)cc2)n2cncn2)cc1`, the Z-AUC in [1] is 1.61 (inactive); in experiment [1] (setting [4]), 1.56; in experiment [1] (measured here: PEO4 Z-AUC), 1.79. Also, the activity, negative = inhibition was 0.0131% (inactive) in [2] (setting [8]) and 3.12% (inactive) in experiment [2] (setting [9]). Besides, the Potency result in the experiment on 3D7, in the experiment with 7G8, in the experiment with AA1029, in the experiment on AS120, in the experiment with ATS189 and in the experiment on ATS95 was “inactive” each time. For the same compound, the Potency result with C2A, in the experiment on CP185, with CP191 and with CP192 was “inactive” in each case.

On to `CCOC(=O)C1=C[C@]2(CC)CCCN3CCc4c(n1c1ccccc41)[C@@H]32`, for which the Potency in the experiment with 7G8 was 5.01 µM (active); with AA1029, 10 µM (active); in the experiment on AS120, 8.91 µM (active); with ATS95, 12.6 µM (active).

As to `CC(=O)Oc1ccccc1C(=O)O`, the Z-AUC in [1] was 0.925 (inactive); in [1] (setting [4]) it was 0.885; in experiment [1] (measured here: PEO4 Z-AUC), 1.16. For the same compound, the activity, negative = inhibition was 3.3% (inactive) in experiment [2] (setting [10]) and 6.15% (inactive) in experiment [2] (setting [11]). Further, the Potency result in the experiment with 3D7, in the experiment with 7G8, in the experiment on AA1029, in the experiment with AS120, with ATS189 and in the experiment with ATS95 was “inactive” each time. Also, the Potency entry with C2A, in the experiment with CP185, in the experiment with CP191 and in the experiment on CP192 was “inactive” each time.

As for `Nc1ccc(S(=O)(=O)Nc2ccnn2-c2ccccc2)cc1`, the results for the z-score in experiment [3] (setting [5]), in [3] (setting [6]) and in [3] (setting [7]) were 2.1, 0.571 and 1.56, respectively. The results for the activity, negative = inhibition in experiment [2] (setting [8]) and in [2] (setting [9]) were -1.36% (inactive) and 3.8% (inactive), respectively. The Potency result with 3D7, in the experiment with 7G8, with AA1029, in the experiment with AS120, in the experiment with ATS189 and in the experiment on ATS95 was “inactive” in each case. Also, the Potency entry in the experiment with C2A, in the experiment with CP185, with CP191 and in the experiment on CP192 was “inactive” each time.
